Some of the results follow. Where a call stands in place of a potency, no number is given. Results filed as inconclusive are left out. Active and inactive are the calls of the source. Calls follow the shape of the dose curve; as a rule, active = well fitted inhibition curve with a large enough effect; inconclusive = small, poorly fitted or top-dose-only effect; inactive = no such curve, though single readings can be large or run the other way.
Assay: qHTS Assay for Inhibitors of Hepatitis C Virus (HCV): Cytotoxicity Counterscreen for Cherry-picked Compounds
Settings: HCV host cell line cytotoxicity counterscreen; series mostly up to 41.8 µM
Text: Hepatitis C virus (HCV) infects about 200 million people in the world. Many infected people progress to chronic liver disease including cirrhosis with a risk of developing liver cancer. To date, there is no effective vaccine for hepatitis C. Current therapy based on interferon is only effective in about half of the patients and is associated with significant adverse effects. The fraction of people with HCV who can complete a successful treatment is estimated to be no more than 10 percent. Recent development of direct-acting antivirals against HCV, such as protease and polymerase inhibitors, is promising but still requires combination with peginterferon and ribavirin for maximal efficacy. In addition, these agents are associated with high rate of resistance and many have significant side effects. Due to the lack of a culture system for infectious HCV, the search for new HCV drugs has been greatly hampered. […] High-throughput screening (HTS) with an infectious HCV system would cover the complete spectrum of potentially druggable targets in all stages of HCV lifecycle, and would have more biological relevance than other cell-based assays. Moreover, targeting several key processes in the viral life cycle may not only increase antiviral efficacy; more importantly, it may also reduce the capacity of the virus to develop resistance to the compound.
The goal of this project is to identify novel HCV inhibitors as new therapies for hepatitis C, using a highly sensitive and specific assay platform based on a HCV infectious cell culture system established in the laboratory and adapted for high-throughput HCV drug screen. The primary assay was used to screen the MLPCN compound library and potential inhibitors were cherry picked for confirmation and further characterization. To evaluate the cytotoxic effect of the selected compounds, a secondary cell based counterscreen using the Promega CellTiter Glo reagent and Huh cell line was developed. The data herein is the result of the Cytotoxicity counterscreen against the cherry picked compounds. No significant activity is the desired outcome for this assay.
NIH Chemical Genomics Center [NCGC]
NIH Molecular Libraries Probe Centers Network [MLPCN]
Assay Submitter (PI): Jake Liang, NIDDK
Cells were plated in a 1536-wel tissue culture grade plates at a final concentration of 1,000 cells/well (3 uL volume). The assay plate was culture for 4 h. Then 23 nL of compounds from the library collection was added to each well and incubated for 44 h at 37C, 5% CO2. A volume of 4.5 uL CellTiterGlo reagent was to each well and the plates were incubated at room temperature for 15 min. The luminescence signal was read for 15 sec using the PerkinElmer ViewLux plate reader.
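Also: 44 h compound exposure; nearly all actives have a fitted effect of over 55% in size.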

| Structure (SMILES) | Potency |
| --- | --- |
| CCCOc1ccc(C(=O)C(CCC(CNCC)C(=O)c2ccc(OCCC)cc2)CNCC)cc1 (stereo not drawn) | 7.91 µM (active) |
| COCCCn1c(SCc2cccc(OC)c2)nc2cc(OC)c(OC)cc2c1=N | inactive |
| COc1ccc(NC(=O)c2sc(N3CCOCC3)nc2-c2ccccc2)c(OC)c1 | inactive |
| Cc1cc(-c2cccs2)nc(-n2cccc2)n1 | inactive |
| CC(C)(C)c1ccc(Oc2ccc(N)cc2)cc1 | inactive |
| CN(C)c1nc(N)nc(CSc2nnnn2-c2cccc3ccccc23)n1 | 6.28 µM (active) |
| CCCc1nc2ccccc2c(C(=O)OCc2nnc(-c3cc(OC)c(OC)c(OC)c3)o2)c1CC | inactive |
| COc1ccc(OCCNC(=O)c2cc(C3CC3)nc3c2cnn3C(C)C)cc1 | inactive |
| Cc1c(-c2cccc(Cl)c2)nc2ccccc2c1C(=O)OCC(=O)N(C)C1CCS(=O)(=O)C1 (stereo not drawn) | inactive |
| Cc1ccc(C)c(N2CCN(C(=O)CCCCCn3c(=S)[nH]c4ccc(N5CCOCC5)cc4c3=O)CC2)c1 | 9.95 µM (active) |
| COc1ccc(C(C(=O)NC2CCCCC2)N(C(=O)CCl)c2ccccc2Cl)cc1 (stereo not drawn) | 2.5 µM (active) |
| O=S(=O)([N-]c1nc2ccccc2nc1-[n+]1ccc(Cc2ccccc2)cc1)c1ccc(Br)s1 | inactive |
| N#C/C(=C1\CCCN1)c1nc(-c2ccccc2)cs1 | inactive |
